Screening data: PubChem BioAssay, National Center for Advancing Translational Sciences (NCATS)
DT40 TDP1 CPT – qHTS for Inhibitors of human tyrosyl-DNA phosphodiesterase 1 (TDP1): qHTS in cells in presence of CPT. chicken DT40 Tdp1-/-;hTDP1 cells + 20 nM CPT, ATP luminescence, 48 h. Potency, µM (series often up to 46.2 µM), most hits filed as inhibitors. 420,000 tested, 12% active. AID 686979, 2013; note: nearly all actives have a fitted effect of over 55% in size
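Chicken DT40 Tdp1-/- cells stably complemented with human TDP1 were seeded at 400 cells/well in medium containing 20 nM camptothecin, exposed to pin-transferred compounds, and grown at 37 °C for at least 48 hr. Viability was read as ATP luminescence.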
HT1080 IDH1KD tx – qHTS for induction of synthetic lethality in tumor cells producing 2HG: qHTS for the HT-1080-IDH1KD cell line; HT-1080 IDH1 knockdown viability, ATP luminescence, 48 h; Potency, µM (highest dose often 46.1 µM), hits mostly cytotoxic; 360,000 tested, 2% active; AID 686971, 2013
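% activity derives from luminescence (CellTiter-Glo), normalised to DMSO and no-cell wells. HT-1080-IDH1KD cells, 750/well, had 48 h compound exposure at 37 °C.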
HT1080NT lethal – qHTS for induction of synthetic lethality in tumor cells producing 2HG: qHTS for the HT-1080-NT fibrosarcoma cell line; HT-1080-NT fibrosarcoma viability, CellTiter-Glo ATP luminescence, 48 h; Potency, µM (top dose mostly 46.1 µM), hits mostly cytotoxic; AID 686970, 2013; 360,000 tested, 1.6% active;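 note: NT is the 2HG producing partner of a matched IDH1 knockdown line; nearly all actives have a fitted effect of over 55% in size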
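Compounds were tested in concentration-response format on HT-1080-NT cells for 48 hours at 37 degrees C. Cell viability came from CellTiter-Glo luminescence; curves were classified by r2, response magnitude and activity.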
DT40 TDP1 no CPT – qHTS for Inhibitors of human tyrosyl-DNA phosphodiesterase 1 (TDP1): qHTS in cells in absence of CPT | 420,000 tested, 15% active | Potency, µM (titrated, usually from 46.2 µM), usual class: inhibitors | DT40 Tdp1-/- hTDP1 cells, no CPT, ATP luminescence, 48 h | AID 686978, 2013; note: nearly all actives have a fitted effect of over 55% in size
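Stably hTDP1-transfected Tdp1-null chicken DT40 cells were treated with library compounds minus camptothecin and grown for at least 48 hr at 37 °C, after which cellular ATP was quantified by luminescence.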
IL-1B inflam inh – qHTS for Inhibitors of Inflammasome Signaling: IL-1-beta AlphaLISA Primary Screen | activity change, % at 57.5 µM | THP-1 LPS/ATP IL-1B secretion, AlphaLISA, 16 h; stronger effect = lower value | 360,000 tested, 4.7% active; in the data active = activity change below about -50%; inconclusive = mostly about -30% to -49%
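Secreted IL-1B measured by AlphaLISA bead assay after 16 h compound exposure of THP-1 cells; compounds (final up to 57.5 uM) added 1 h before LPS (250 ng/mL) and ATP (1.25 mM) stimulation; lower signal means less secretion.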
12-LOX inh – Primary qHTS assay for inhibitors of human arachidonate 12S-lipoxygenase (ALOX12): Round 2; purified 12hLO, xylenol orange hydroperoxide absorbance; Potency, µM (highest dose often 108 µM), most hits filed as inhibitors; 580,000 tested, 1.1% active
Target sequence (P18054 whole entry, looked up): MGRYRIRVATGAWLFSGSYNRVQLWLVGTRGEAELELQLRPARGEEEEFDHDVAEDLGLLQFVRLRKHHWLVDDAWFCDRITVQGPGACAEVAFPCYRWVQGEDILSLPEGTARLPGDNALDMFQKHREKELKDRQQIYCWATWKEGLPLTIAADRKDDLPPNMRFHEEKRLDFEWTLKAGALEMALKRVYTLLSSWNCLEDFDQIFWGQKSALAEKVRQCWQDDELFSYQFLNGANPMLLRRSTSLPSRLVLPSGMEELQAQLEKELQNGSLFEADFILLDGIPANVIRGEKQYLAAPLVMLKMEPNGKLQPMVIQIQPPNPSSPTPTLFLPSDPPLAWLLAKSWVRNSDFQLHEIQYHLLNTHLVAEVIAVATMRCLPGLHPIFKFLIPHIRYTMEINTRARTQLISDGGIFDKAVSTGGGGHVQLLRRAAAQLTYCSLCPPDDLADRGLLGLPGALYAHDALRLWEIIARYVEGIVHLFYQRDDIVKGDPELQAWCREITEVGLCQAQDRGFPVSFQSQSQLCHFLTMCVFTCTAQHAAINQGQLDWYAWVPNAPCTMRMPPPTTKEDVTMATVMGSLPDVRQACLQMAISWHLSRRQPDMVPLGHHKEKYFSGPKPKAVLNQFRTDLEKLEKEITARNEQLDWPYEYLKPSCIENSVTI
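Hydroperoxide product was detected by ferrous iron/xylenol orange as the 573 to 405 nm absorbance ratio. Arachidonic acid at 40 uM (final) was turned over for 30 min at room temperature by 150 nM human 12hLO, pH 7.0 Hepes buffer, after 15 min compound preincubation.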
Hits are given with their value; 0 = inactive; ? = inconclusive; - = no result given. The entries come from a sample that favours hits as a whole. Unless noted, calls come from the whole dose curve; as a rule, active = well fitted curve in the direction sought with a large enough effect; inconclusive = small, poorly fitted or top-dose-only effect, or another doubt; inactive = no such curve, though single readings can be large; an effect the other way counts as inactive or inconclusive.

SMILES	DT40 TDP1 CPT	HT1080 IDH1KD tx	HT1080NT lethal	DT40 TDP1 no CPT	IL-1B inflam inh	12-LOX inh
COc1ccc(S(=O)(=O)Nc2cc3c(C(C)=O)c(C)oc3c3ccccc23)cc1	0.65µM	0.52µM	1.3µM	0.65µM	0	0
Cc1ccc(Cn2c(N)nc3ccccc32)cc1	18µM	0	0	9.2µM	0	0
CCOc1ccc(S(=O)(=O)N2CCN(C(C(=O)O)c3c[nH]c4ccccc34)CC2)cc1 (stereo unspecified)	-	-	-	-	-	0
CCOC(=O)N1CCC(NS(=O)(=O)c2ccc(C)c(Cl)c2)CC1	?	0	0	6.5µM	0	0
O=C1NC(Cc2ccccc2)c2nc3ccc(Cl)cc3c(=O)n2-c2ccc(Cl)cc21 (stereo unspecified)	-	-	-	-	-	0
CCCCCCC(=O)Nc1ccc(C(=O)N/N=C/c2cccnc2)cc1	0	8.2µM	23µM	0	0	0
COCc1c(C(=O)Nc2ccc3nc(N4CCOCC4)sc3c2)oc2ccccc12	15µM	0	0	?	0	0
Cc1ccccc1Cc1c(C)nc2c(C(=O)N3CCC(Cc4nncn4CC4CC4)CC3)cnn2c1C	-	-	-	-	-	0
Cc1nc2ccc(NS(=O)(=O)c3c(F)cc(F)cc3Br)cc2s1	?	0	0	6.5µM	0	0
CCN1CCN(c2ccc(S(=O)(=O)N3CCCCC3)cc2NC(=O)COc2ccc(Cl)cc2)CC1	?	0	0	?	0	?
O=C(Nc1ccc(F)cc1)Nc1nnc(Cc2ccccc2F)s1	16.4µM	0	0	13µM	0	0
Cc1ccc(S(=O)(=O)N(C)C[C@@H]2OCCCC[C@@H](C)Oc3ccc(NS(=O)(=O)c4c(C)noc4C)cc3C(=O)N([C@H](C)CO)C[C@@H]2C)cc1	16µM	0	0	12µM	0	?
CC(=O)c1cc(Cl)cc(Cl)c1OCC(=O)N1CCN(C(=O)c2ccco2)CC1	-	-	-	-	-	0
OC(c1ccc(Cl)cc1)c1ncc(-c2cccc(C(F)(F)F)c2)[nH]1 (stereo unspecified)	?	?	?	21µM	?	0
Cc1cc(NC(=O)C2CC2)n(-c2nc3ccccc3s2)n1	0	0	0	0	0	0
CC(=O)c1c(C)[nH]c(C(=O)COC(=O)c2ccc(C)s2)c1C	0	0	0	?	0	0
O=C(CCSc1nc(-c2ccco2)cc(C(F)(F)F)n1)N1CCCc2ccccc21	?	0	0	16µM	0	?
O=C(/C=C/c1ccccn1)NCC1Cc2cccc(-c3ncccn3)c2O1 (stereo unspecified)	0	-	-	0	-	0
CCOc1ccc(C2C=C(c3ccc(C)cc3)Nc3nnnn32)cc1 (stereo unspecified)	9.2µM	13µM	?	11.6µM	0	0
CCN(CC)S(=O)(=O)c1ccc(NC(=O)CSc2nnc3c(n2)[nH]c2ccccc23)cc1	7.1µM	22µM	13µM	6.3µM	-	-
CC(C)(C)c1ccc(OCc2ccc(C(=O)N/N=C/c3ccc(O)c(O)c3)cc2)cc1	1.3µM	?	26µM	1.5µM	0	?
CC1=C/C(=N\OS(=O)(=O)c2ccccc2)C(C(C)C)=CC1=O	1.64µM	?	?	2.31µM	-95.4	-
COc1ccccc1C(CNC(=O)c1ccc(S(=O)(=O)N2CCCCC2)cc1)N(C)C (stereo unspecified)	0	0	0	0	0	0
O=C(Nc1ccccc1Cl)c1cc(S(=O)(=O)N2CCC3(CC2)OCCO3)ccc1F	?	0	0	?	0	0
CCOC(=O)C1CCN(CC(O)COc2ccc(C(C)(C)C)cc2)CC1 (stereo unspecified)	?	?	?	16µM	0	0
COc1cc(NC(=O)CN(C)S(=O)(=O)c2ccc3c(c2)CCCC(=O)N3)cc(OC)c1OC	-	-	-	-	-	0
COc1ccc(OC)c(C(C)NC(C)=O)c1 (stereo unspecified)	0	0	0	0	0	0
